“And” between values parts separate entries of the source, which are not always exact repeats. Equal values may be shown once. In all, about 5,500 compounds went through this assay and about 2,000 (36%) were called active. Roughly 18% stayed inconclusive and do not appear here. Rule as the data show it: active = normalized growth mostly below about 0.91 (no sharp cut-off); inconclusive = no clear call, values can overlap the other calls; inactive = mostly above about 0.92. This is one part of the list.
Test: chemical genetic growth profiling, strain panel (AID 1159580);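 also: tested at 20 µM; growth read once vehicle control cultures reached saturation at 30 °C; 1 = growth at the plate median or of vehicle wells; lower values mean less growth of the strain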
Conditions: S. cerevisiae deletion strains, growth OD

Measured: normalized growth

COc1ccc(CN(CCN(C)C)c2ccccn2)cc1
inactive: locus YAL013W, strain DEP1, stronger effect = lower value 0.971 | locus YAL021C, strain ccr4, stronger effect = lower value 1.01 | locus YAL026C, strain drs2, stronger effect = lower value 1.03 | locus YAL030W, strain snc1, stronger effect = lower value 0.999 | locus YAL040C, strain CLN3, stronger effect = lower value 0.955 | locus YBL061C, strain skt5, stronger effect = lower value 1.01 | locus YBR009C, strain hhf1, stronger effect = lower value 0.986 | locus YBR021W, strain FUR4, stronger effect = lower value 0.995 | locus YBR023C, strain chs3, stronger effect = lower value 1.03 | locus YBR171W, strain sec66, stronger effect = lower value 1.02 | locus YBR229C, strain ROT2, stronger effect = lower value 0.991 | locus YBR231C, strain swc5, stronger effect = lower value 1.02 | locus YBR279W, strain paf1, stronger effect = lower value 1.01 | locus YCL011C, strain gbp2, stronger effect = lower value 1.03 | locus YCL016C, strain dcc1, stronger effect = lower value 1.03 | locus YCL029C, strain bik1, stronger effect = lower value 0.989 | locus YCL061C, strain MRC1 (second series), stronger effect = lower value 0.986 | locus YCL069W, strain vba3, stronger effect = lower value 1.01 | locus YCR088W, strain abp1, stronger effect = lower value 1.02 | locus YDL005C, strain med2, stronger effect = lower value 1.03 | locus YDL035C, strain GPR1, stronger effect = lower value 0.996 | locus YDL040C, strain nat1, stronger effect = lower value 1.01 | locus YDL074C, strain BRE1, stronger effect = lower value 1.01 | locus YDL101C, strain DUN1, stronger effect = lower value 0.993 | locus YDL134C, strain PPH21, stronger effect = lower value 0.995 | locus YDL185W, strain tfp1, stronger effect = lower value 0.951 | locus YDL192W, strain arf1, stronger effect = lower value 0.978 | locus YDR001C, strain nth1, stronger effect = lower value 1.01 | locus YDR069C, strain doa4, stronger effect = lower value 1.01 | locus YDR101C, strain arx1, stronger effect = lower value 0.982 | locus YDR137W, strain rgp1, stronger effect = lower value 1.04 | locus YDR150W, strain NUM1, stronger effect = lower value 1.02 | locus YDR159W, strain sac3, stronger effect = lower value 0.992 | locus YDR162C, strain NBP2, stronger effect = lower value 0.992 | locus YDR195W, strain ref2 0.966 | locus YDR297W, strain sur2, stronger effect = lower value 1.01 | locus YDR318W, strain mcm21, stronger effect = lower value 0.989 | locus YDR334W, strain swr1, stronger effect = lower value 1 | locus YDR335W, strain msn5, stronger effect = lower value 1.03 | locus YDR363W, strain ESC2, stronger effect = lower value 1 | locus YDR388W, stronger effect = lower value 0.998 | locus YDR392W, strain spt3, stronger effect = lower value 1.04 | locus YDR502C, strain sam2, stronger effect = lower value 0.979 | locus YEL003W, strain gim4, stronger effect = lower value 1.02 | locus YEL037C, strain rad23, stronger effect = lower value 1.01 | locus YEL061C, strain CIN8 (second series), stronger effect = lower value 1.02 | locus YEL061C, strain CIN8, stronger effect = lower value 0.999 | locus YER002W, strain NOP16, stronger effect = lower value 1 | locus YER015W, strain faa2, stronger effect = lower value 1.03 | locus YER016W, strain bim1, stronger effect = lower value 1.02 | locus YER110C, stronger effect = lower value 0.968 | locus YER111C, strain swi4, stronger effect = lower value 1.01 | locus YER155C, strain BEM2 (second series), stronger effect = lower value 1.02 | locus YER155C, strain BEM2, stronger effect = lower value 0.983 | locus YER167W, strain BCK2, stronger effect = lower value 1 | locus YFR010W, strain ubp6, stronger effect = lower value 1 | locus YGL078C, strain dbp3, stronger effect = lower value 0.998 | locus YGL086W, strain mad1, stronger effect = lower value 0.988 | locus YGL167C, strain pmr1, stronger effect = lower value 1.02 | locus YGL173C, strain kem1, stronger effect = lower value 1.02 | locus YGL227W, strain vid30, stronger effect = lower value 1.01 | locus YGL240W, strain doc1, stronger effect = lower value 0.991 | locus YGL248W, strain PDE1, stronger effect = lower value 0.999 | locus YGL253W, strain hxk2, stronger effect = lower value 1.03 | locus YGR078C, strain PAC10, stronger effect = lower value 0.983 | locus YGR135W, strain pre9, stronger effect = lower value 0.988 | locus YGR229C, strain SMI1, stronger effect = lower value 1.01 | locus YGR252W, strain gcn5, stronger effect = lower value 1.12 | locus YHR013C, strain ard1, stronger effect = lower value 1.08 | locus YHR027C, strain rpn1, stronger effect = lower value 1.02 | locus YHR030C, strain SLT2, stronger effect = lower value 0.992 and 1.05 | locus YHR079C, strain IRE1 (second series), stronger effect = lower value 0.987 | locus YHR079C, strain IRE1, stronger effect = lower value 1.06 | locus YHR094C, strain hxt1, stronger effect = lower value 0.981 | locus YHR129C, strain ARP1, stronger effect = lower value 1 | locus YHR142W, strain chs7, stronger effect = lower value 1.05 | locus YHR200W, strain rpn10, stronger effect = lower value 0.993 | locus YIL066C, strain RNR3, stronger effect = lower value 0.995 | locus YIL073C, strain SPO22, stronger effect = lower value 0.916 | locus YIL125W, strain kgd1, stronger effect = lower value 0.973 | locus YIR030C, strain dcg1, stronger effect = lower value 0.99 | locus YJL092W, strain hpr5, stronger effect = lower value 1.02 | locus YJL095W, strain BCK1 (second series), stronger effect = lower value 1 | locus YJL095W, strain BCK1, stronger effect = lower value 1.01 and 1.03 | locus YJL115W, strain asf1, stronger effect = lower value 1.02 | locus YJL129C, strain trk1, stronger effect = lower value 1.03 | locus YJL134W, strain LCB3, stronger effect = lower value 0.989 | locus YJL154C, strain vps35, stronger effect = lower value 1.02 | locus YJL164C, strain tpk1, stronger effect = lower value 1.02 | locus YJL166W, strain qcr8, stronger effect = lower value 1.01 | locus YJL168C, strain set2, stronger effect = lower value 0.993 | locus YJL187C, strain SWE1 (second series), stronger effect = lower value 0.985 | locus YJR043C, strain POL32, stronger effect = lower value 1.01

Source: PubChem BioAssay AID1159580 (chemical genetic matrix, 2015)
